In PubChem BioAssay (Tox21) one finds Potency and outcome data, which are given here for 32 compounds.

Records with an inconclusive call do not appear. A call without a number means that no potency is given here. Calls of active or inactive are those of the source. Unless noted, calls come from the whole dose curve.

One assay addresses Estrogen receptor (Homo sapiens) (UniProt P03372). The assay can be described thus: qHTS assay to identify small molecule antagonists of the estrogen receptor alpha (ER-alpha) signaling pathway (AID 743069; active = well fitted curve in the direction sought with a large enough effect in the signal ratio in the repeat runs, not every such curve was filed as active; the % refers to the signal ratio). As to conditions: HEK293 ER-alpha-UAS-bla, beta-lactamase ratio, antagonist mode; series mostly up to 69.4 µM. Put shortly:
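Screening used a UAS-driven beta-lactamase reporter integrated into HEK293 cells expressing ER-alpha, stimulated with 17beta-estradiol alongside test compounds over 18 hr at 37C; signal came from LiveBLAzer B/G FRET fluorescence.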
A general note: Quantitative high-throughput screening tests each substance at several concentrations.
With `c1ccc2cnncc2c1`, the Potency result is “inactive”.
With `CCCCC1CCCCC(=O)O1` (configuration not stated), the Potency result is “inactive”.
Regarding `C=C(C)[C@H]1CC=C(C)CC1`, the Potency result is “inactive”.
Still for that read-out and setting: next, `c1cc(CN2CCCCC2)cc(OCCCNc2nc3ccccc3s2)c1`: “inactive”; `CN1[C@@H]2CC[C@H]1CC(NC(=O)n1c(=O)[nH]c3ccccc31)C2` (some centres not stated): “inactive”.
Consider `CCN1CCCC(OC(=O)C(c2ccccc2)c2ccccc2)C1` (configuration not stated), for which the Potency entry is “inactive”.
`CCCCOCC(C)OCC(C)O` (configuration not stated): the Potency entry was “inactive”.
For `Cc1nccn1CC1CCc2c(c3ccccc3n2C)C1=O` (configuration not stated), the Potency entry is “inactive”.

Test system in the next assay: not listed separately
The assay can be described thus: qHTS assay to identify small molecule antagonists of the estrogen receptor alpha (ER-alpha) signaling pathway - cell viability counter screen (AID 743074). Note: nearly all actives have a fitted effect of over 45% in size. As to conditions: ERalpha-bla HEK293 viability, CellTiter-Glo luminescence, 18 h; series mostly up to 69.4 µM.
For the compound `O=C(O)/C=C/c1ccc(Cn2ccnc2)cc1`, the compound was classed as inactive.
In the case of `c1ccc2cnncc2c1`, the outcome was inactive.
Take `CCCCC1CCCCC(=O)O1` (configuration not stated): the outcome was inactive.
As to `CCCCCCCCCCCCCCCCCCOCC(O)CO` (configuration not stated), the result was inactive.
With `C=C(C)[C@@H]1CCC2=CC(=O)C[C@@H](C)[C@]2(C)C1`, the call was inactive.
In the case of `C=C(C)[C@H]1CC=C(C)CC1`, the call was inactive.
In the case of `COC(=O)[C@H]1[C@H]2C[C@@H]3c4[nH]c5cc(OC)ccc5c4CCN3C[C@H]2C[C@@H](OC(=O)COc2ccc(OC)cc2)[C@@H]1OC`, the compound was called inactive.
Turning to `CN1[C@@H]2CC[C@H]1CC(NC(=O)n1c(=O)[nH]c3ccccc31)C2` (some centres not stated), the call was inactive.
Turning to `COc1ccc(N=[N+]([O-])c2ccc(OC)cc2)cc1`, the call was inactive.
For `NC(CS)C(=O)O` (configuration not stated), the result was inactive.
Consider `Oc1ccc2c(c1)OC[C@@H](N1CCC(O)(c3ccc(F)cc3)CC1)[C@H]2O`, for which the compound was called inactive.
In the case of `CCCCCCCCCCCCI`, the result was inactive.
Turning to `C=C(C)C(=O)NCCCN(C)C`, the call was inactive.
Same read-out and setting: with `CCN1CCCC(OC(=O)C(c2ccccc2)c2ccccc2)C1` (configuration not stated) the entry was “inactive”.
Consider `CCCCOCC(C)OCC(C)O` (configuration not stated), for which the result was inactive.
Take `CC(C)c1ccc2oc3nc(N)c(C(=O)O)cc3c(=O)c2c1`: the result was inactive.
Regarding `Cc1ccccc1Br`, the compound was called inactive.
With `COC(=O)C1=C(C)NC(C)=C(C(=O)OCC(C)=O)C1c1ccccc1[N+](=O)[O-]` (configuration not stated), the compound was classed as inactive.
Take `CCCCC=O`: the compound was classed as inactive.
Consider `Cc1nccn1CC1CCc2c(c3ccccc3n2C)C1=O` (configuration not stated), for which the result was inactive.
Consider `N#CCN(CC#N)CCN(CC#N)CC#N`, for which the call was inactive.
Still for that read-out and setting: next, `CN(C)N=Nc1ccccc1`: “inactive”; `CCC(=O)Nc1cccc(N)c1`: “inactive”.
For `Cc1ccc(N)cc1[N+](=O)[O-]`, the compound was called inactive.

The target in another assay is Estrogen receptor (Homo sapiens) (UniProt P03372). The assay can be described thus: qHTS assay to identify small molecule agonists of the estrogen receptor alpha (ER-alpha) signaling pathway (AID 743075). The settings on record: HEK293 ER-alpha-UAS-bla, beta-lactamase FRET ratio, 18 h; series mostly up to 70.1 µM.
Sequence of Estrogen receptor (Homo sapiens) (P03372 whole entry, looked up): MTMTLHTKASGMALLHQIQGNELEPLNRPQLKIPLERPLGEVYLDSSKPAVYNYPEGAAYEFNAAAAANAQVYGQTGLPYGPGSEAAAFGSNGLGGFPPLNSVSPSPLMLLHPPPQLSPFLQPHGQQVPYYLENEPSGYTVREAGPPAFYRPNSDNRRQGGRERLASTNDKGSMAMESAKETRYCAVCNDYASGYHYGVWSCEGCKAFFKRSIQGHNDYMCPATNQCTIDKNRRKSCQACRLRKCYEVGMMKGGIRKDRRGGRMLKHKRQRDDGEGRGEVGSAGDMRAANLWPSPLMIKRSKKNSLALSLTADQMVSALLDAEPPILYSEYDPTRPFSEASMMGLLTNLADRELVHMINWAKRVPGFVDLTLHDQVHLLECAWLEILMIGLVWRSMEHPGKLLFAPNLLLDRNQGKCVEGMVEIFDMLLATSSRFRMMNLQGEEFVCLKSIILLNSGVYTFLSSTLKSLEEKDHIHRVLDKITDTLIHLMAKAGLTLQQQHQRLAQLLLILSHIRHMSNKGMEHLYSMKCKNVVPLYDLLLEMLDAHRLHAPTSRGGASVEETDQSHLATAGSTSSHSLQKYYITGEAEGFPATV
As for `O=C(O)c1ccccc1S`, the Potency entry was “inactive”.
Same read-out and setting: with `c1ccc2cnncc2c1` the entry was “inactive”.
Take `CCCCC1CCCCC(=O)O1` (configuration not stated): the Potency entry was “inactive”.
With `O=S(=O)(O)c1ccccc1O`, the Potency entry is “inactive”.
Regarding `CCc1cc(S(=O)(=O)O)c2cc(C(C)C)cccc1-2`, the Potency entry is “inactive”.
Same read-out and setting: next, `C=C(C)[C@@H]1CCC2=CC(=O)C[C@@H](C)[C@]2(C)C1`: “inactive”.
Regarding `C=C(C)[C@H]1CC=C(C)CC1`, the Potency entry was “inactive”.
`CC1=CC(C)C(C=O)C(C)C1` (configuration not stated): the Potency entry was “inactive”.
For `c1cc(CN2CCCCC2)cc(OCCCNc2nc3ccccc3s2)c1`, the Potency result was “inactive”.
`COC(=O)[C@H]1[C@H]2C[C@@H]3c4[nH]c5cc(OC)ccc5c4CCN3C[C@H]2C[C@@H](OC(=O)COc2ccc(OC)cc2)[C@@H]1OC`: the Potency entry is “inactive”.
With `CN1[C@@H]2CC[C@H]1CC(NC(=O)n1c(=O)[nH]c3ccccc31)C2` (some centres not stated), the Potency result is “inactive”.
With `COc1ccc(N=[N+]([O-])c2ccc(OC)cc2)cc1`, the Potency result is “inactive”.
For `Oc1ccc2c(c1)OC[C@@H](N1CCC(O)(c3ccc(F)cc3)CC1)[C@H]2O`, the Potency entry is “inactive”.
On the same count and under the same terms, next, `CCC(=O)/C=C/c1ccc(OC)cc1`: “inactive”; `CN(C)C(=O)C(CCN1CCC(O)(c2ccc(Cl)cc2)CC1)(c1ccccc1)c1ccccc1`: “inactive”; `CCN1CCCC(OC(=O)C(c2ccccc2)c2ccccc2)C1` (configuration not stated): “inactive”.
The same measure, in the same setting: with `CCCCOCC(C)OCC(C)O` (configuration not stated) the entry was “inactive”; with `COC(=O)C1=C(C)NC(C)=C(C(=O)OCC(C)=O)C1c1ccccc1[N+](=O)[O-]` (configuration not stated), “inactive”; with `Cc1nccn1CC1CCc2c(c3ccccc3n2C)C1=O` (configuration not stated), “inactive”.
For `CCC(=O)Nc1cccc(N)c1`, the Potency result was “inactive”.
Take `Cc1nc(-c2ccc(OCC(C)C)c(C#N)c2)sc1C(=O)O`: the Potency entry was “inactive”.

The next assay shares this target. The assay can be described thus: qHTS assay to identify small molecule agonists of the estrogen receptor alpha (ER-alpha) signaling pathway using the BG1 cell line (AID 743079; active = well fitted activation curve with a large enough effect in the repeat runs; note: nearly all actives have a fitted effect of over 20% in size; note: potency is the fitted concentration of half-maximal effect). As to conditions: BG1Luc4E2 cells, ERE-luciferase agonist, 22 h; series mostly up to 70.3 µM.
With `O=C(O)c1ccccc1S`, the Potency entry was “inactive”.
With `c1ccc2cnncc2c1`, the Potency entry is “inactive”.
With `CCCCC1CCCCC(=O)O1` (configuration not stated), the Potency entry was “inactive”.
On to `CCCCCCCCCCCCCCCCCCOCC(O)CO` (configuration not stated), for which the Potency result is “inactive”.
Turning to `O=S(=O)(O)c1ccccc1O`, the Potency entry is “inactive”.
`CCc1cc(S(=O)(=O)O)c2cc(C(C)C)cccc1-2`: the Potency entry is “inactive”.
Consider `C=C(C)[C@@H]1CCC2=CC(=O)C[C@@H](C)[C@]2(C)C1`, for which the Potency result is “inactive”.
Consider `C=C(C)[C@H]1CC=C(C)CC1`, for which the Potency entry was “inactive”.
For the compound `CC1=CC(C)C(C=O)C(C)C1` (configuration not stated), the Potency entry was “inactive”.
Same read-out and setting: with `COC(=O)[C@H]1[C@H]2C[C@@H]3c4[nH]c5cc(OC)ccc5c4CCN3C[C@H]2C[C@@H](OC(=O)COc2ccc(OC)cc2)[C@@H]1OC` the entry was “inactive”.
Consider `CN1[C@@H]2CC[C@H]1CC(NC(=O)n1c(=O)[nH]c3ccccc31)C2` (some centres not stated), for which the Potency result was “inactive”.
Turning to `COc1ccc(N=[N+]([O-])c2ccc(OC)cc2)cc1`, the Potency was 0.0679 µM (active).
`Oc1ccc2c(c1)OC[C@@H](N1CCC(O)(c3ccc(F)cc3)CC1)[C@H]2O`: the Potency was 9.44 µM (active).
Take `CCC(=O)/C=C/c1ccc(OC)cc1`: the Potency entry is “inactive”.
Take `CCN1CCCC(OC(=O)C(c2ccccc2)c2ccccc2)C1` (configuration not stated): the Potency entry is “inactive”.
`CCCCOCC(C)OCC(C)O` (configuration not stated): the Potency result was “inactive”.
For the compound `COC(=O)C1=C(C)NC(C)=C(C(=O)OCC(C)=O)C1c1ccccc1[N+](=O)[O-]` (configuration not stated), the Potency result is “inactive”.
Consider `Cc1nccn1CC1CCc2c(c3ccccc3n2C)C1=O` (configuration not stated), for which the Potency entry was “inactive”.
The same measure, in the same setting: next, `CCC(=O)Nc1cccc(N)c1`: “inactive”.
